Growth inhibition data for 19 molecules are collected here from PubChem BioAssay (NCI).

The nature of assay [1]: NCI Yeast Anticancer Drug Screen. Data for the rad50 strain (AID 155).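 Note: 0% = growth of vehicle-only cultures of the same strain.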 Particulars: S. cerevisiae rad50 strain growth inhibition; at 50.0 µM; active compounds read high. The gist of the method: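 Compounds were tested on a yeast strain with an engineered DNA damage repair alteration; the reported value is growth inhibition normalised to vehicle treatment.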
A short description of assay [2]: NCI Yeast Anticancer Drug Screen. Data for the mec2-1 strain (AID 157). Particulars: S. cerevisiae mec2-1 strain, at 50.0 µM, active compounds read high. The essentials:
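Yeast mec2-1 mutant treated with compound. Readout: growth inhibition vs vehicle controls.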

The nature of assay [3]: NCI Yeast Anticancer Drug Screen. Data for the sgs1 mgt1 strain (AID 161).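 Note: 0% = growth of cultures given vehicle only.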 Particulars: S. cerevisiae sgs1 mgt1 strain, at 50.0 µM, active compounds read high. The essentials: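 Inhibition of yeast growth, normalised to vehicle-treated controls, is reported for a strain bearing genetic alterations in DNA damage repair.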
The nature of assay [4]: NCI Yeast Anticancer Drug Screen. Data for the cln2 rad14 strain (AID 165).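 Note: 0% = growth equal to vehicle treated cultures.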 Conditions: S. cerevisiae cln2 rad14 strain, at 50.0 µM, active compounds read high. The essentials: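 cln2 rad14 yeast strain; compound exposure; growth inhibition read vs vehicle controls.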
The nature of assay [5]: NCI Yeast Anticancer Drug Screen. Data for the bub3 strain (AID 167). Particulars: S. cerevisiae bub3 mutant strain, at 50.0 µM, active compounds read high. The gist of the method:
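Growth of a checkpoint-deficient yeast mutant is measured after compound exposure. Values represent inhibition relative to vehicle.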

The nature of assay [6]: NCI Yeast Anticancer Drug Screen. Data for the mlh1 rad18 strain (AID 175). Particulars: S. cerevisiae mlh1 rad18 strain growth inhibition; at 50.0 µM; active compounds read high. The essentials:
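Yeast w/ defined DNA-repair lesions; compound exposure; growth vs vehicle controls → % inhibition.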

“And” between values parts separate entries of the source, which are not always exact repeats. Equal values may be shown once. About 79,000 compounds went through this panel and 15% of them were active in at least one assay; those are over-represented in the sample as a whole. Unmarked numbers belong to inactive results. The source made the active and inactive calls. Cut-off read from the data, not from the text of the source: active = growth inhibition above about 70%; inactive = the rest.

As to `O=C(O)C1CCCC(C(=O)O)[N-]1.O=C(O)C1CCCC(C(=O)O)[N-]1.[Cr+2]` (centres undefined), the growth inhibition in assay [1] is 31%; in assay [2] it was -3.5%; in assay [3], 15.8%; in assay [4] it was -14.5%; in assay [5] it was -2%; in assay [6], 14.3%.
For `O=S(=O)(c1ccc(O)cc1)c1ccc(O)cc1`, the growth inhibition is -5.25% and 0.75% in assay [1]; -2.8% and -7.6% in assay [2]; -3.75% and -4.95% in assay [3]; -11.7% and -36.2% in assay [4]; 1.85% and -8.15% in assay [5]; 2.55% and -4.05% in assay [6].
`O=C1NC(=O)C2(CCc3ccc(N(CCCl)CCCl)cc32)N1` (centres undefined): the growth inhibition in assay [1] was 14.1%; in assay [2] it was -19.5%; in assay [3], -4.75%; in assay [4], 11.9%; in assay [5], -16.6%; in assay [6] it was 11.1%.
Turning to `COc1ccc2nc3cc(Cl)ccc3c(NCCCSCCCl)c2n1`, the growth inhibition is 95.4% (active) in assay [1]; 80% (active) in assay [2]; 94.3% (active) in assay [3]; 78.4% (active) in assay [4]; 71.3% (active) in assay [5]; 92.2% (active) in assay [6].
Turning to `ClCc1ccco1`, the growth inhibition in assay [1] is 0.35%; in assay [2], 2.4%; in assay [3], 10.6%; in assay [4], -11.4%; in assay [5] it was 23.6%; in assay [6], 36.2%.
As for `BrCCCCCCBr`, the growth inhibition in assay [1] is -5.65%; in assay [2], 5.8%; in assay [3], 3.25%; in assay [4] it was -29.3%; in assay [5] it was 5.6%; in assay [6], 5.4%.
Take `CSCC(NP1(=O)SC(NN=C2CCCCC2)=NC1(C)C)C(=O)O` (centres undefined): the growth inhibition in assay [1] is 12.2%; in assay [2] it was 3.95%; in assay [3] it was 2%; in assay [4], -5.5%; in assay [5], -0.15%; in assay [6], 18.6%.
With `COc1cc(Cl)c(OP(=O)(OC)OC)cc1Cl`, the growth inhibition in assay [1] is -3.8%; in assay [2], 9.4%; in assay [3], 12.3%; in assay [4], -1.9%; in assay [5], -1.05%; in assay [6] it was 5.75%.
As for `CC(=O)OC1CCC2(C)C(=CC=C3C4CCC(=O)C4(C)CCC32)C1` (centres undefined), the growth inhibition in assay [1] was 5.85% and 8.55%; in assay [2], 44.6% and 36.8%; in assay [3], -5.15% and 3.5%; in assay [4], 3% and 2.9%; in assay [5], 35.1% and 34.3%; in assay [6] it was 22.5% and 10.2%.
`CCOC(CNC(=O)c1ccc(S(=O)(=O)F)cc1)OCC`: the growth inhibition is -4.4% in assay [1]; 27.6% in assay [2]; 22.1% in assay [3]; -5.9% in assay [4]; 42.8% in assay [5]; 26.4% in assay [6].
Regarding `O=S(=O)(Cl)OO/C=C\OOS(=O)(=O)Cl`, the growth inhibition in assay [1] is 18.2%; in assay [2], 2.8%; in assay [3], 12.7%; in assay [4], -19.2%; in assay [5], 11%; in assay [6], -1.65%.
With `CP1(=S)CC[C@H]2C3=C(CC[C@@H]21)CC(=O)CC3` (some centres undefined), the growth inhibition in assay [1] was 14.4%; in assay [2], 14.6%; in assay [3], 11.3%; in assay [4] it was 52.9%; in assay [5], 2.9%; in assay [6], 16.9%.
For `O=C1OC(=O)C2C3C=CC(O3)C12` (centres undefined), the growth inhibition in assay [1] is -9.15% and -16.2% and 22.6%; in assay [2], -14.2% and -0.8% and -0.1%; in assay [3] it was -25.2% and 3.95% and 14.6%; in assay [4] it was 6% and 1.55% and 10.6%; in assay [5], -42.2% and -28.7% and 6.3%; in assay [6], -6.4% and -16.8% and 19.6%.
For the molecule `CN(C(=[Se])[Se]C(=[Se])N(C)C1CCCCC1)C1CCCCC1`, the growth inhibition in assay [1] is 19.4%; in assay [2], 5%; in assay [3], 8.35%; in assay [4] it was 18.4%; in assay [5], 0.4%; in assay [6], 12.6%.
As to `O=[P+](O)C(O)c1ccccc1` (centres undefined), the growth inhibition in assay [1] was -20.6%; in assay [2], -27.9%; in assay [3] it was -14.1%; in assay [4] it was 4.9%; in assay [5], -10.8%; in assay [6] it was -7.7%.
As for `CC(=O)OC1CC2(O)C(CCC3(C)C(c4ccc(=O)oc4)CCC32O)C2(C)C1=CC(O)C1OC12` (centres undefined), the growth inhibition in assay [1] is 3.95%; in assay [2], 6.85%; in assay [3], -12.4%; in assay [4] it was -1.7%; in assay [5], -2%; in assay [6], -13.9%.
For the molecule `CCC1(Sc2ncnc3c2ncn3C2OC(CO)C(O)C2O)C(=O)NC(=O)NC1=O` (centres undefined), the growth inhibition is 4.5% in assay [1]; 2.7% in assay [2]; -7.95% in assay [3]; 16.9% in assay [4]; -6.05% in assay [5]; -7.2% in assay [6].
As to `COc1ccc([N+](=O)[O-])cc1N=Cc1ccc(N(CCCl)CCCl)cc1C`, the growth inhibition was 43% in assay [1]; 13.3% in assay [2]; 52.2% in assay [3]; 18.6% in assay [4]; 3.5% in assay [5]; 17.1% in assay [6].
In the case of `CNC(P(=O)([O-])[O-])P(=O)([O-])[O-].N.N.[Pt+2]`, the growth inhibition in assay [1] was -0.2%; in assay [2], -16.3%; in assay [3], -47.2%; in assay [4] it was -17.1%; in assay [5] it was -8.65%; in assay [6] it was -15.7%.
